Source: PubChem BioAssay (NCI)
Compounds without any hit were thinned out: in the full panel of roughly 79,000, 15% have a hit. The source made the active and inactive calls. Rule as the data show it: active = growth inhibition above about 70%; inactive = the rest.

Experiments:
[1] = NCI Yeast Anticancer Drug Screen. Data for the rad50 strain (AID 155);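 also: 0% = growth of vehicle-only cultures of the same strain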; details: S. cerevisiae rad50 strain growth inhibition, active compounds read high
Outline: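 Relative growth inhibition (compound vs vehicle) was measured in yeast with a defined repair-gene alteration.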

[2] = NCI Yeast Anticancer Drug Screen. Data for the mec2-1 strain (AID 157); details: S. cerevisiae mec2-1 strain, active compounds read high
Outline: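 Compounds were applied to mec2-1 yeast cells. Their growth was then compared with that of vehicle-treated cultures to give growth inhibition.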

[3] = NCI Yeast Anticancer Drug Screen. Data for the sgs1 mgt1 strain (AID 161);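 also: 0% = growth of cultures given vehicle only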; details: S. cerevisiae sgs1 mgt1 strain, active compounds read high
Outline: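 Compounds are added to genetically altered yeast, and growth is compared with cultures given vehicle alone to give percent inhibition.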

[4] = NCI Yeast Anticancer Drug Screen. Data for the cln2 rad14 strain (AID 165);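 also: 0% = growth equal to vehicle treated cultures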; details: S. cerevisiae cln2 rad14 strain, active compounds read high
Outline: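 Strain: cln2 rad14 yeast, altered in cell cycle control and DNA damage repair. Read-out: growth inhibition vs vehicle.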

[5] = NCI Yeast Anticancer Drug Screen. Data for the bub3 strain (AID 167); details: S. cerevisiae bub3 mutant strain, active compounds read high
Outline: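 Screening used yeast with an engineered genetic alteration affecting cell cycle control. Compound-exposed cultures were compared with vehicle cultures, and reduced growth was taken as inhibition.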

[6] = NCI Yeast Anticancer Drug Screen. Data for the mlh1 rad18 strain (AID 175); details: S. cerevisiae mlh1 rad18 strain growth inhibition, active compounds read high
Outline: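 A repair-deficient yeast strain is exposed to test compound, and growth is scored relative to vehicle-treated controls.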

[7] = at 5.0 µM (retest, dose inferred, filed as 0.5)
[8] = at 50.0 µM (retest, dose inferred, filed as 5.0)

Measured: growth inhibition

O/N=C1/C(=C/c2ccc3c(c2)OCO3)CCCC1C(NO)c1ccc2c(c1)OCO2 (stereo not given)
active: [1]; at 50.0 µM 82.3% | [2]; at 50.0 µM 90.5% | [3]; at 50.0 µM 97% | [6]; at 50.0 µM 97.4%
inactive: [1]; [7] -2% | [1]; [8] 65% | [2]; [7] -2% | [2]; [8] 3% | [3]; [7] 4% | [3]; [8] 50% | [4]; [7] -5% | [4]; [8] 25% | [4]; at 50.0 µM -7.15% | [5]; [7] -2% | [5]; [8] 51% | [5]; at 50.0 µM 38.4% | [6]; [7] -3% | [6]; [8] 27%

CCCCCc1cc(C(=O)OC/C(C)=N/O)c2ccccc2n1
active: [1]; [8] 90% | [1]; at 50.0 µM 97.2% | [2]; [8] 95% | [2]; at 50.0 µM 97.5% | [3]; [8] 91% | [3]; at 50.0 µM 96.5% | [4]; [8] 92% | [4]; at 50.0 µM 83.2% | [5]; [8] 93% | [5]; at 50.0 µM 97.8% | [6]; [8] 93% | [6]; at 50.0 µM 97.4%
inactive: [1]; [7] -5% | [2]; [7] -9% | [3]; [7] -6% | [4]; [7] -5% | [5]; [7] -6% | [6]; [7] -6%

Cc1cc(C(=O)c2ccccc2)ccc1O
active: [6]; at 50.0 µM 70.1%
inactive: [1]; [7] 2% | [1]; [8] 33% | [1]; at 50.0 µM 48% | [2]; [7] -6% | [2]; [8] 36% | [2]; at 50.0 µM 36.9% | [3]; [7] 3% | [3]; [8] 47% | [3]; at 50.0 µM 46.6% | [4]; [7] -7% | [4]; [8] -16% | [4]; at 50.0 µM -8.4% | [5]; [7] -3% | [5]; [8] 3% | [5]; at 50.0 µM 48.7% | [6]; [7] -2% | [6]; [8] 36%

CCO[Si](CC)(OCC)OCC
inactive: [1]; [7] -3% | [1]; [8] 2% | [1]; at 50.0 µM 27.1% | [2]; [7] -6% | [2]; [8] -3% | [2]; at 50.0 µM 4.4% | [3]; [7] 4% | [3]; [8] 3% | [3]; at 50.0 µM -12.2% | [4]; [7] 0% | [4]; [8] 3% | [5]; [7] -3% | [5]; [8] 6% | [5]; at 50.0 µM -6% | [6]; [7] -2% | [6]; [8] 3% | [6]; at 50.0 µM 31.8%
active: [4]; at 50.0 µM 81.1%

O=C(c1ccc(O)cc1)c1ccccc1O
active: [1]; [8] 76%
inactive: [1]; [7] 6% | [1]; at 50.0 µM 63.8% | [2]; [7] -7% | [2]; [8] 23% | [2]; at 50.0 µM 37.2% | [3]; [7] -2% | [3]; [8] 14% | [3]; at 50.0 µM 44.4% | [4]; [7] -1% | [4]; [8] 3% | [4]; at 50.0 µM -7.55% | [5]; [7] 45% | [5]; [8] 41% | [5]; at 50.0 µM 17.9% | [6]; [7] -2% | [6]; [8] 23% | [6]; at 50.0 µM 51.6%

CCOC(=O)c1c(N)c(=O)n2c3c(cccc13)CC2
inactive: [1]; [7] 0% | [2]; [7] -2% | [3]; [7] 0% | [4]; [7] 7% | [4]; [8] 59% | [5]; [7] -1% | [6]; [7] 21%
active: [1]; [8] 92% | [1]; at 50.0 µM 96.9% | [2]; [8] 98% | [2]; at 50.0 µM 97.5% | [3]; [8] 99% | [3]; at 50.0 µM 97.7% | [4]; at 50.0 µM 98.7% | [5]; [8] 79% | [5]; at 50.0 µM 96.8% | [6]; [8] 98% | [6]; at 50.0 µM 98.6%

O=c1cc(/C=C/c2ccccc2)cccc1O
active: [1]; [7] 79% | [1]; [8] 97% | [1]; at 50.0 µM 97.8% | [2]; [7] 90% | [2]; [8] 96% | [2]; at 50.0 µM 98.2% | [3]; [7] 84% | [3]; [8] 99% | [3]; at 50.0 µM 98.5% | [4]; [8] 98% | [4]; at 50.0 µM 96.9% | [5]; [7] 97% | [5]; [8] 93% | [5]; at 50.0 µM 97.5% | [6]; [8] 98% | [6]; at 50.0 µM 97.9%
inactive: [4]; [7] 56% | [6]; [7] 58%

CC(=O)/C(=C/n1c(=S)[nH]c2ccc([N+](=O)[O-])cc21)C(=O)Nc1ccc(Cl)cc1
inactive: [1]; [7] 1% | [1]; [8] -1% | [1]; at 50.0 µM 10.9% | [2]; [7] -9% | [2]; [8] 2% | [2]; at 50.0 µM 6.75% | [3]; [7] 0% | [3]; [8] -5% | [3]; at 50.0 µM 16.7% | [4]; [7] -21% | [4]; [8] -17% | [4]; at 50.0 µM 46.4% | [5]; [7] -4% | [5]; [8] -2% | [5]; at 50.0 µM 15.6% | [6]; [7] 1% | [6]; [8] -2% | [6]; at 50.0 µM 22.3%

O=C1c2ccc(O)c(O)c2C(=O)c2cccc(O)c21
inactive: [1]; [7] 68% | [1]; at 50.0 µM 28.1% | [2]; [7] 30% | [2]; [8] 49% | [2]; at 50.0 µM 3.9% | [3]; at 50.0 µM 36.6% | [4]; [7] 34% | [4]; [8] 46% | [4]; at 50.0 µM 22.7% | [5]; at 50.0 µM 18.4% | [6]; at 50.0 µM 26.3%
active: [1]; [8] 72% | [3]; [7] 83% | [3]; [8] 84% | [5]; [7] 91% | [5]; [8] 93% | [6]; [7] 83% | [6]; [8] 88%

COC(=O)C(=O)C(C(=O)c1ccc(F)cc1)c1nc2n(c1O)C(=N)N=N2 (stereo not given)
active: [2]; at 50.0 µM 77.6% | [3]; [8] 76% | [6]; [8] 79%
inactive: [1]; [7] 1% | [1]; [8] 52% | [1]; at 50.0 µM 39.6% | [2]; [7] -17% | [2]; [8] 46% | [3]; [7] 19% | [3]; at 50.0 µM 23.9% | [4]; [7] 14% | [4]; [8] 57% | [4]; at 50.0 µM 59.9% | [5]; [7] 14% | [5]; [8] 67% | [5]; at 50.0 µM 35.2% | [6]; [7] 24% | [6]; at 50.0 µM 34.8%
